This is part of a sample that, as a whole, favours compounds with a hit. Of some 83,000 tested, about 20% had one in any assay.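 Negative percent growth values reflect cell death: -40 means 40% of the cells present at the start died, and -100 means all died.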 The source made the active and inactive calls. Rule for the calls: active = growth percent below 10; inactive = the rest.
Assays:
Experiment in all cases: NCI-60 one-dose screen, 48 h (100 = growth as untreated, 0 = no growth, -100 = all killed)
Conditions in all cases: 10 µM unless noted
HCT-15 colon = tested on: HCT-15 colon
HT29 colon = tested on: HT29 colon
SNB-75 CNS = tested on: SNB-75 CNS
SNB-19 CNS = tested on: SNB-19 CNS
U251 CNS = tested on: U251 CNS
PC-3 prostate = tested on: PC-3 prostate
SK-MEL-5 melanoma = tested on: SK-MEL-5 melanoma
UACC-62 melanoma = tested on: UACC-62 melanoma
LOX IMVI melanoma = tested on: LOX IMVI melanoma
SK-MEL-28 melanoma = tested on: SK-MEL-28 melanoma
SK-MEL-2 melanoma = tested on: SK-MEL-2 melanoma
EKVX NSCLC = tested on: EKVX NSCLC
SN12C renal = tested on: SN12C renal
UO-31 renal = tested on: UO-31 renal
TK-10 renal = tested on: TK-10 renal
ACHN renal = tested on: ACHN renal
CAKI-1 renal = tested on: CAKI-1 renal
A498 renal = tested on: A498 renal
CCRF-CEM leukemia = tested on: CCRF-CEM leukemia
MOLT-4 leukemia = tested on: MOLT-4 leukemia

Measured: growth

Cn1cc(-c2nonc2-c2c[nH]c3ccc(F)cc23)c2cc(Br)ccc21
active: LOX IMVI melanoma 9.44%
inactive: HCT-15 colon 30.4% | HT29 colon 20.9% | SNB-75 CNS 45.5% | SNB-19 CNS 58% | U251 CNS 41.4% | PC-3 prostate 44.2% | SK-MEL-5 melanoma 76.6% | UACC-62 melanoma 52.9% | SK-MEL-28 melanoma 73.2% | SK-MEL-2 melanoma 71.5% | EKVX NSCLC 37.6% | SN12C renal 63.7% | UO-31 renal 30.4% | TK-10 renal 57% | ACHN renal 38.4% | CAKI-1 renal 25.3% | A498 renal 44.8% | CCRF-CEM leukemia 40.7% | MOLT-4 leukemia 32.1%

CC(C)CCC[C@@H](C)C1CCC2C3CCC4=C/C(=N/OCCN(C)C)CC[C@]4(C)C3CC[C@@]21C (stereo not given in full)
inactive: HCT-15 colon 98.3% | HT29 colon 78.7% | SNB-75 CNS 80.5% | SNB-19 CNS 86.5% | U251 CNS 79.2% | PC-3 prostate 57.1% | SK-MEL-5 melanoma 99.3% | UACC-62 melanoma 84.9% | LOX IMVI melanoma 57.8% | SK-MEL-28 melanoma 101% | SK-MEL-2 melanoma 83.7% | EKVX NSCLC 94.7% | SN12C renal 92.6% | UO-31 renal 61.7% | TK-10 renal 70.4% | ACHN renal 88.9% | CAKI-1 renal 79.9% | A498 renal 80.8% | CCRF-CEM leukemia 26.6% | MOLT-4 leukemia 49.2%

COC(=O)c1ccc2c(c1)c1c(C)c3ccncc3c(C)c1n2C
active: UACC-62 melanoma 3.04% | LOX IMVI melanoma 4.81% | A498 renal -0.17%
inactive: HCT-15 colon 18.6% | HT29 colon 12.4% | SNB-75 CNS 22% | SNB-19 CNS 29% | U251 CNS 20.9% | PC-3 prostate 31.8% | SK-MEL-5 melanoma 14.5% | SK-MEL-28 melanoma 35.4% | SK-MEL-2 melanoma 13.9% | EKVX NSCLC 34.3% | SN12C renal 36.1% | UO-31 renal 11.9% | TK-10 renal 32.7% | ACHN renal 14.8% | CAKI-1 renal 13% | CCRF-CEM leukemia 30.4% | MOLT-4 leukemia 12.9%

Nc1c(C(=O)Nc2cccc3ncccc23)sc2nc3c(cc12)C(=O)CCC3
active: A498 renal 4.53%
inactive: HCT-15 colon 52.9% | HT29 colon 35.9% | SNB-75 CNS 43.7% | SNB-19 CNS 38% | U251 CNS 57.5% | PC-3 prostate 35.1% | SK-MEL-5 melanoma 30.3% | UACC-62 melanoma 17.8% | LOX IMVI melanoma 55% | SK-MEL-28 melanoma 49% | SK-MEL-2 melanoma 36.3% | EKVX NSCLC 58.6% | SN12C renal 60.8% | UO-31 renal 58.3% | TK-10 renal 76.8% | ACHN renal 52% | CAKI-1 renal 58.8% | CCRF-CEM leukemia 30.5% | MOLT-4 leukemia 66.6%

C[N+](C)(C/C=C/c1ccccc1)Cc1ccccc1
inactive: HCT-15 colon 97.8% | HT29 colon 91.9% | SNB-75 CNS 87.5% | SNB-19 CNS 104% | U251 CNS 102% | PC-3 prostate 97% | SK-MEL-5 melanoma 95.6% | UACC-62 melanoma 99.3% | LOX IMVI melanoma 89% | SK-MEL-28 melanoma 102% | SK-MEL-2 melanoma 93.7% | EKVX NSCLC 92.7% | SN12C renal 101% | UO-31 renal 82.4% | TK-10 renal 96.3% | ACHN renal 99.4% | CAKI-1 renal 97.2% | A498 renal 94.6% | CCRF-CEM leukemia 149% | MOLT-4 leukemia 103%

C/C(=C(\c1ccc(OCCN2CCCCCC2)cc1)c1ccc(OC(=O)Cc2ccccc2)cc1)c1ccc(Cl)cc1
inactive: SNB-75 CNS 39.7% | SNB-19 CNS 63.1% | PC-3 prostate 41.9% | SK-MEL-5 melanoma 40.1% | SK-MEL-2 melanoma 52.9% | EKVX NSCLC 56.4% | SN12C renal 28.9% | UO-31 renal 44.1% | TK-10 renal 68.6% | ACHN renal 62.3% | CAKI-1 renal 48.7% | A498 renal 79%
active: HCT-15 colon -15.5% | HT29 colon -8.13% | U251 CNS 8.22% | UACC-62 melanoma -5.48% | LOX IMVI melanoma -94.5% | SK-MEL-28 melanoma -27.3% | CCRF-CEM leukemia 6.31% | MOLT-4 leukemia -6.79%

CCOC(=O)c1c(-c2ccccc2)n2c(=O)cc(C)c3c(O)c(O)cc1c32
inactive: HCT-15 colon 28.8% | HT29 colon 70.9% | SNB-75 CNS 63.6% | SNB-19 CNS 65.6% | U251 CNS 48.8% | PC-3 prostate 41.7% | SK-MEL-5 melanoma 41.9% | UACC-62 melanoma 69.4% | LOX IMVI melanoma 43% | SK-MEL-28 melanoma 76% | SK-MEL-2 melanoma 83.8% | EKVX NSCLC 86.6% | SN12C renal 68.7% | UO-31 renal 51.1% | TK-10 renal 89.2% | ACHN renal 47% | CAKI-1 renal 52% | A498 renal 88.6% | CCRF-CEM leukemia 17.1% | MOLT-4 leukemia 36.1%

CCCCCCCCCCCCCCCCOC(=O)c1c(C)[nH]c(/C=C2\N=C(c3ccc[nH]3)C=C2OC)c1C
active: SK-MEL-5 melanoma -80.8% | UACC-62 melanoma -15.3% | LOX IMVI melanoma -83.9% | SK-MEL-2 melanoma -25.9%
inactive: HCT-15 colon 56.3% | HT29 colon 13.6% | SNB-75 CNS 51.4% | SNB-19 CNS 84.6% | U251 CNS 41.7% | PC-3 prostate 45.6% | SK-MEL-28 melanoma 51.1% | EKVX NSCLC 68.3% | SN12C renal 55.9% | UO-31 renal 30.4% | TK-10 renal 18.8% | ACHN renal 48.8% | CAKI-1 renal 15.4% | A498 renal 33.9% | CCRF-CEM leukemia 50.4% | MOLT-4 leukemia 91.9%

Cn1c(O)c(C(/C=C/c2ccccc2)=Nc2ccccc2N)c(=O)n(C)c1=O
inactive: HCT-15 colon 91.5% | HT29 colon 72.1% | SNB-75 CNS 90.7% | SNB-19 CNS 101% | U251 CNS 101% | PC-3 prostate 77.7% | SK-MEL-5 melanoma 75.4% | UACC-62 melanoma 76.1% | LOX IMVI melanoma 90.3% | SK-MEL-28 melanoma 120% | SK-MEL-2 melanoma 129% | EKVX NSCLC 82% | SN12C renal 96.1% | UO-31 renal 83.4% | TK-10 renal 134% | ACHN renal 99.3% | CAKI-1 renal 102% | A498 renal 130% | CCRF-CEM leukemia 67.3%
active: MOLT-4 leukemia -43.5%

COc1ccc(C2=C/C(=C\c3ccc(Cl)cc3)C(=O)N2/N=C/c2ccc(Cl)cc2)cc1
inactive: HCT-15 colon 98.8% | HT29 colon 86.8% | SNB-75 CNS 105% | SNB-19 CNS 96.7% | U251 CNS 84.5% | PC-3 prostate 91.4% | SK-MEL-5 melanoma 99.5% | UACC-62 melanoma 84.4% | LOX IMVI melanoma 99.1% | SK-MEL-28 melanoma 101% | SK-MEL-2 melanoma 107% | EKVX NSCLC 93.8% | SN12C renal 87.7% | UO-31 renal 79.4% | TK-10 renal 87.2% | ACHN renal 98.3% | CAKI-1 renal 90.5% | A498 renal 103% | CCRF-CEM leukemia 100% | MOLT-4 leukemia 92%

CN1CCN(CCCOc2ccc3ncnc(Nc4ccc(Oc5cccc(F)c5)c(Cl)c4)c3c2)CC1
inactive: SNB-75 CNS 52.1% | SNB-19 CNS 34.8% | EKVX NSCLC 29.6% | SN12C renal 49.4% | UO-31 renal 34.2% | TK-10 renal 37% | A498 renal 33.2%
active: HCT-15 colon -3.99% | HT29 colon -25.1% | U251 CNS 8.27% | PC-3 prostate 8.64% | SK-MEL-5 melanoma -96.3% | UACC-62 melanoma -31.8% | LOX IMVI melanoma -91.6% | SK-MEL-28 melanoma -85.9% | SK-MEL-2 melanoma -8.81% | ACHN renal -11.3% | CAKI-1 renal 5.24% | CCRF-CEM leukemia -6.61% | MOLT-4 leukemia -3.25%

CCSC1=CC(=O)c2ccccc2C1=O
inactive: HCT-15 colon 73% | HT29 colon 105% | SNB-75 CNS 52.8% | SNB-19 CNS 87.6% | U251 CNS 79.1% | PC-3 prostate 73% | SK-MEL-5 melanoma 50.8% | UACC-62 melanoma 59.1% | LOX IMVI melanoma 47.7% | SK-MEL-28 melanoma 36.7% | SK-MEL-2 melanoma 94.2% | EKVX NSCLC 92.8% | SN12C renal 82.8% | UO-31 renal 27% | TK-10 renal 89% | CAKI-1 renal 32.2% | A498 renal 97.8%
active: ACHN renal 3.01% | CCRF-CEM leukemia -6.88% | MOLT-4 leukemia 5.83%

COc1ccc(NC(=O)c2sc3nc4c(cc3c2N)CCCC4)cc1
inactive: HCT-15 colon 28.6% | SNB-75 CNS 17.3% | SNB-19 CNS 34.7% | U251 CNS 22.6% | PC-3 prostate 26.9% | UACC-62 melanoma 43% | LOX IMVI melanoma 35.8% | SK-MEL-28 melanoma 62.3% | SK-MEL-2 melanoma 34.9% | EKVX NSCLC 44.3% | SN12C renal 60.8% | UO-31 renal 48% | TK-10 renal 38.8% | ACHN renal 49.3% | CAKI-1 renal 38.5% | MOLT-4 leukemia 21.5%
active: HT29 colon 0.414% | SK-MEL-5 melanoma 5.04% | A498 renal 5.75% | CCRF-CEM leukemia 9.46%

CNCc1cccc2c1OCCOCCN(C)C(=O)CN(C)S(=O)(=O)c1ccc(cc1)-c1cnc(N)c(n1)C(=O)N2
inactive: HCT-15 colon 66.3% | HT29 colon 11.6% | SNB-19 CNS 25.5% | PC-3 prostate 57.9% | SK-MEL-5 melanoma 55.4% | LOX IMVI melanoma 10.3% | EKVX NSCLC 41.8% | SN12C renal 20.7% | UO-31 renal 101% | TK-10 renal 11.5% | CAKI-1 renal 27.2% | A498 renal 70.3%
active: SNB-75 CNS -19.2% | U251 CNS -62.3% | UACC-62 melanoma 4.98% | SK-MEL-28 melanoma -85.8% | SK-MEL-2 melanoma 4.91% | ACHN renal -2.97% | CCRF-CEM leukemia -18.4% | MOLT-4 leukemia -1.69%
